Laboratory results reported in PubChem BioAssay (Tox21).
Results filed as inconclusive are left out. Where a call stands in place of a potency, no number is given. The source made the active and inactive calls. The call rests on the fitted dose curve.

Molecular target: Thyrotropin receptor (Homo sapiens) (UniProt P16473)
Assay: qHTS assay to identify small molecule agonists of the thyroid stimulating hormone receptor (TSHR) signaling pathway (AID 1224843); further: nearly all actives have a fitted effect of over 45% in size
Conditions: TSHR-HEK293 cells, cAMP HTRF, agonist mode, 30 min; series mostly up to 92.4 µM
Text: National Center for Advancing Translational Sciences [NCATS]
NIH Chemical Genomics Center [NCGC]
U.S. Environmental Protection Agency [EPA]
National Institutes of Environmental Health Sciences [NIEHS]
National Toxicology Program [NTP]
U.S. Food and Drug Administration [FDA]
TSHR is the receptor for thyrotropin (thyroid stimulating hormone or TSH), a member of the glycoprotein hormone family. TSH is released by the anterior pituitary gland and is the main regulator of thyroid gland growth and development. Upon binding circulating thyrotropin, a G-protein signal cascade activates adenylyl cyclase and […] cAMP concentration is increased. cAMP is a key second messenger involved extensively in cellular signal transduction pathways associated with the majority of G-protein coupled receptors (GPCRs). The activation of these GPCRs by neurotransmitters, lipids, nucleotides, peptides and hormones results in the activation or the inhibition of plasma membrane-bound adenylate cyclase through heterotrimeric G-proteins. A cell-based TSHR assay was used to screen the Tox21 10K library for compounds that can modulate TSHR in agonist mode.
Tox21 Assay Protocol Summary:
TSHR-Hek293 cells were dispensed at 800 cells/4uL/well in 1536-well white plates using a Multidrop dispenser. […] The plates were incubated at room temperature for 30 min. 2.5 ul/well of cAMP-d2 and 2.5ul/well of anti-cAMP-cryptate was added respectively into the assay plates using a Flying Reagent Dispenser. After 1 hr incubation at room temperature, the fluorescence intensity in the plates was measured using an Envision plate reader. Each test compound was measured at 15 concentrations and in triplicates.
Potency means the concentration at half of the fitted maximal effect.

Sequence of Thyrotropin receptor (Homo sapiens) (P16473 whole entry, looked up): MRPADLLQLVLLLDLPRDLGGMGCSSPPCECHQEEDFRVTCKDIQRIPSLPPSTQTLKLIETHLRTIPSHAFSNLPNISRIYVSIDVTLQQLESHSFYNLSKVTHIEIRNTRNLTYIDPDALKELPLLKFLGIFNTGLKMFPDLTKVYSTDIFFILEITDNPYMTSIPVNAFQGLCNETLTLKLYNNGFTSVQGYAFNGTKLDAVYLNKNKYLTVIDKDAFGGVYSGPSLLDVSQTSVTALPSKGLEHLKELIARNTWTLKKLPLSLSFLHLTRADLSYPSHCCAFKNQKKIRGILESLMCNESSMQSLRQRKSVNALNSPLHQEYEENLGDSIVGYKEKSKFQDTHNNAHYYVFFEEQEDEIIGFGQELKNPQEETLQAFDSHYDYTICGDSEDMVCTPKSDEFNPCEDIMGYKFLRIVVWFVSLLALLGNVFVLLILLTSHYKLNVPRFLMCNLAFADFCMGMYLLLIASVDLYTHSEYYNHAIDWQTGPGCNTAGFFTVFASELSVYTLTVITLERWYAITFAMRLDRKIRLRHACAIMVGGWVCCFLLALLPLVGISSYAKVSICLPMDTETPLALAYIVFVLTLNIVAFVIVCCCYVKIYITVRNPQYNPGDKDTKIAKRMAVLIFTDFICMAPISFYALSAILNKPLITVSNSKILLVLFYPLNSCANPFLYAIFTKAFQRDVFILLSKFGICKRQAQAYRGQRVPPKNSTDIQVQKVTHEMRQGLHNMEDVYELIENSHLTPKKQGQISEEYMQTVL

| Compound | Potency | activation |
| --- | --- | --- |
| CCc1ccc(C(=O)NN(C(=O)c2cc(C)cc(C)c2)C(C)(C)C)cc1 | 15.4 µM (active) | – |
| C=CC(=O)OC(C)(C)C | inactive | – |
| CCCCN=C=O | inactive | – |
| ClCc1cccc(Cl)c1 | inactive | – |
| CC1Sc2c(C(=O)O)c(=O)c3cc(F)c(N4CCNCC4)cc3n21 (stereo not given) | inactive | – |
| Cn1sc(Cl)cc1=O | inactive | – |
| CCOC(=O)[C@]1(c2ccccc2)Oc2ccccc2[C@@H]1N | inactive | – |
| CCOC(=O)C(Cl)C(C)=O (stereo not given) | inactive | – |
| CC(=O)[C@H]1CC[C@H]2[C@@H]3CC[C@H]4C[C@](C)(O)CC[C@]4(C)[C@H]3CC[C@]12C | inactive | – |
| CCCCCCCCCCOC(=O)c1ccccc1C(=O)OCCCCCCCCCC | inactive | – |
| CCOC(=O)CBr | inactive | – |
| O=S(=O)(Cl)c1ccccc1 | inactive | – |
| N#Cc1ccc(Cl)cc1 | inactive | – |
| C=CC(C)=O | inactive | – |
| CC(C)N(C(=O)COc1nnc(C(F)(F)F)s1)c1ccc(F)cc1 | inactive | – |
| CCOP(=O)(OCC)SCCSCC | inactive | – |
| NCC(CC(=O)O)c1ccc(Cl)cc1 (stereo not given) | – | 16.4% [at 0.349 µM] (inactive) |
| ClCc1ccccc1 | inactive | – |
| CC(C)N(CCC(C(N)=O)(c1ccccc1)c1ccccn1)C(C)C (stereo not given) | inactive | – |
| CCCC(Cn1cncn1)c1ccc(Cl)cc1Cl (stereo not given) | inactive | – |

| Compound | Potency | activation |
| --- | --- | --- |
| CCCC(=O)Cl | inactive | – |
| NS(=O)(=O)C(F)(F)C(F)(F)C(F)(F)C(F)(F)C(F)(F)C(F)(F)C(F)(F)C(F)(F)F | inactive | – |
| c1ccoc1 | inactive | – |
| S=C=NCc1ccccc1 | inactive | – |
| NNC(=O)c1cccnc1 | inactive | – |
| CCC(Br)(CC)C(=O)NC(N)=O | inactive | – |
| C=CC(=O)OCCCCO | inactive | – |
| OC(c1ccc(Cl)cc1)(c1ccc(Cl)cc1)c1cccnc1 | 30.6 µM (active) | – |
| Cc1ccc2ccccc2c1 | inactive | – |
| BrCC(Br)C1CCC(Br)C(Br)C1 (stereo not given) | 48.3 µM (active) | – |
| C=CC(=O)OC | inactive | – |
| CCC(C)(NC(=O)c1cc(Cl)c(C)c(Cl)c1)C(=O)CCl (stereo not given) | 43.5 µM (active) | – |
| COP(=S)(OC)Oc1cc(Cl)c(I)cc1Cl | inactive | – |
| Cc1cc(=O)[nH]o1 | inactive | – |
| O=S1OC[C@@H]2[C@H](CO1)[C@]1(Cl)C(Cl)=C(Cl)[C@@]2(Cl)C1(Cl)Cl (stereo not given in full) | 10.9 µM (active) | – |
| CC(=O)C(C)(C)C | inactive | – |
| CC(C)(C)c1cc([N+](=O)[O-])cc([N+](=O)[O-])c1O | inactive | – |
| CCCCNP(N)(N)=S | inactive | – |
| Nc1ccc([N+](=O)[O-])cc1[N+](=O)[O-] | inactive | – |
| C(=NC1CCCCC1)=NC1CCCCC1 | inactive | – |
